Test results from PubChem BioAssay (NCI).
About 79,000 compounds went through this panel and 15% of them were active in at least one assay; those are over-represented in the sample as a whole. Calls of active or inactive are those of the source. No stated cut-off is given here; in the data, active means growth inhibition above about 70%; inactive means the rest.

How the values were obtained:
[1] = NCI Yeast Anticancer Drug Screen. Data for the mec2-1 strain (AID 157); conditions: S. cerevisiae mec2-1 strain, stronger effect = higher value
Method in brief: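 mec2-1 yeast strain, carrying an alteration in DNA damage repair or cell cycle control, was exposed to compounds; growth inhibition was measured relative to vehicle-treated controls.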

[2] = NCI Yeast Anticancer Drug Screen. Data for the rad14 strain (AID 159);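 further: 0% = growth of vehicle-treated control cultures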; conditions: S. cerevisiae rad14 strain growth inhibition, stronger effect = higher value
Method in brief: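 Test compounds were applied to a repair-deficient yeast strain. Its growth was then compared with that of cultures given vehicle alone, and inhibition was expressed relative to those controls.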

[3] = NCI Yeast Anticancer Drug Screen. Data for the sgs1 mgt1 strain (AID 161);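 further: 0% = growth of cultures given vehicle only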; conditions: S. cerevisiae sgs1 mgt1 strain, stronger effect = higher value
Method in brief: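 Percent growth inhibition was derived by comparing compound-exposed mutant yeast with vehicle-exposed cultures. The strain carries alterations in DNA damage repair.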

[4] = NCI Yeast Anticancer Drug Screen. Data for the CLN2oe strain (AID 163);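 further: 0% = growth of vehicle-only control cultures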; conditions: S. cerevisiae CLN2oe strain, stronger effect = higher value
Method in brief: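 Yeast cells carrying a defined cell-cycle control alteration were exposed to test compounds. Growth inhibition was scored against vehicle-treated control cultures.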

[5] = NCI Yeast Anticancer Drug Screen. Data for the cln2 rad14 strain (AID 165);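 further: 0% = growth equal to vehicle treated cultures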; conditions: S. cerevisiae cln2 rad14 strain, stronger effect = higher value
Method in brief: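 Yeast carrying cln2 and rad14 alterations (cell cycle control and DNA damage repair) were exposed to compounds. Growth inhibition was measured against vehicle-treated controls.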

[6] = NCI Yeast Anticancer Drug Screen. Data for the bub3 strain (AID 167); conditions: S. cerevisiae bub3 mutant strain, stronger effect = higher value
Method in brief: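 Yeast carrying a defined mutation is treated with each compound, and growth is compared with that of vehicle-exposed cells to give inhibition.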

[7] = NCI Yeast Anticancer Drug Screen. Data for the mlh1 strain (AID 171);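 further: 0% = growth of vehicle-treated control cultures of the same strain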; conditions: S. cerevisiae mlh1 strain growth inhibition, stronger effect = higher value
Method in brief: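 Yeast carrying a defined genetic alteration in DNA damage repair or cell cycle control were exposed to test compounds. Growth inhibition was measured relative to vehicle-treated controls.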

[8] = NCI Yeast Anticancer Drug Screen. Data for the sgs1 strain (AID 173);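 further: 0% = growth of vehicle-only control cultures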; conditions: S. cerevisiae sgs1 mutant, stronger effect = higher value
Method in brief: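 Yeast mutant strains carrying defined defects in DNA damage repair or cell cycle control were exposed to test compounds. Growth inhibition was scored against vehicle-treated controls.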

[9] = NCI Yeast Anticancer Drug Screen. Data for the rad18 strain (AID 177); conditions: S. cerevisiae rad18 mutant growth inhibition, stronger effect = higher value
Method in brief: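 Yeast carrying a defined DNA damage repair alteration were exposed to compounds. Growth inhibition was expressed relative to vehicle-treated controls.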

[10] = NCI Yeast Anticancer Drug Screen. Data for the rad52 strain (AID 147);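 further: 0% = growth of vehicle-treated control cultures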; conditions: S. cerevisiae rad52 mutant growth inhibition, stronger effect = higher value
Method in brief: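 Yeast strain carrying a DNA damage repair alteration was exposed to test compounds. Growth inhibition was measured relative to vehicle-treated controls.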

[11] = NCI Yeast Anticancer Drug Screen. Data for the wt1 strain (AID 149);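 further: 0% = growth of vehicle-treated wt1 cultures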; conditions: S. cerevisiae wt1 strain (SPY 50644) growth inhibition, stronger effect = higher value
Method in brief: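 wt1 yeast, compound-treated; % growth inhibition vs vehicle control.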

[12] = NCI Yeast Anticancer Drug Screen. Data for the rad50EPP+ strain (AID 151);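 further: 0% = growth of vehicle-treated control cultures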; conditions: S. cerevisiae rad50 mutant strain, stronger effect = higher value
Method in brief: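 Yeast strain carrying rad50 alteration (rad50EPP+) exposed to compounds; growth inhibition measured relative to vehicle-treated controls.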

[13] = NCI Yeast Anticancer Drug Screen. Data for the rad50 strain (AID 155);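 further: 0% = growth of vehicle-only cultures of the same strain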; conditions: S. cerevisiae rad50 strain growth inhibition, stronger effect = higher value
Method in brief: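 Genetically altered yeast (DNA repair pathway); compound treatment; growth inhibition vs vehicle ctrl.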

[14] = NCI Yeast Anticancer Drug Screen. Data for the wt2 strain (AID 169);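 further: 0% = growth of vehicle-treated yeast cultures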; conditions: S. cerevisiae wt2 strain growth inhibition, stronger effect = higher value
Method in brief: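 Yeast cells were exposed to test compounds, and growth inhibition was measured relative to vehicle-treated controls.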

[15] = NCI Yeast Anticancer Drug Screen. Data for the mlh1 rad18 strain (AID 175); conditions: S. cerevisiae mlh1 rad18 strain growth inhibition, stronger effect = higher value
Method in brief: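 Growth inhibition of the yeast strain was measured after compound exposure and expressed relative to vehicle-treated controls. The strain carries defined defects in DNA damage repair.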

[16] = at 5.0 µM (retest, dose inferred, filed as 0.5)
[17] = at 50.0 µM (retest, dose inferred, filed as 5.0)

Measured: growth inhibition

COc1cc(CNc2ccc(C(C)C)cc2)cc(OC)c1OC
active: [2]; at 100.0 µM 72% | [6]; [17] 78% | [6]; at 100.0 µM 71% | [7]; at 100.0 µM 76% | [8]; at 100.0 µM 84%
inactive: [1]; at 100.0 µM 59% | [2]; at 1.2 µM -6% | [2]; at 3.7 µM -17% | [2]; at 11.0 µM -31% | [2]; at 33.0 µM -50% | [3]; [16] -7% | [3]; [17] 25% | [3]; at 50.0 µM 64% | [4]; at 1.2 µM -12% | [4]; at 3.7 µM -19% | [4]; at 11.0 µM -28% | [4]; at 33.0 µM -50% | [4]; at 100.0 µM -4% | [5]; [16] 6% | [5]; [17] 24% | [5]; at 50.0 µM 6.85% | [6]; at 1.2 µM -13% | [6]; at 3.7 µM -22% | [6]; [16] 13% | [6]; at 11.0 µM -26% | [6]; at 33.0 µM -6% | [6]; at 50.0 µM 65.2% | [7]; at 1.2 µM -2% | [7]; at 3.7 µM -21% | [7]; at 11.0 µM -15% | [7]; at 33.0 µM -20% | [8]; at 1.2 µM 26% | [8]; at 3.7 µM 23% | [8]; at 11.0 µM 21% | [8]; at 33.0 µM 11% | [9]; at 1.2 µM 4% | [9]; at 3.7 µM 9% | [9]; at 11.0 µM -5% | [9]; at 33.0 µM 9% | [9]; at 100.0 µM 64%

O=C(NCCCCCN1CCC2(CCCCC2)CC1)C(C1CCCCC1)C1CCCCC1
inactive: [10]; at 1.2 µM 23% | [10]; at 3.7 µM 5% | [10]; at 11.0 µM 65% | [11]; at 1.2 µM -63% | [11]; at 3.7 µM -5% | [11]; at 11.0 µM 6% | [12]; at 1.2 µM -1% | [12]; at 3.7 µM 0% | [12]; at 11.0 µM 3% | [12]; at 33.0 µM 10% | [13]; at 1.2 µM -1% | [13]; at 3.7 µM 11% | [13]; [16] -7% | [13]; at 11.0 µM 46% | [1]; at 1.2 µM 22% | [1]; at 3.7 µM -5% | [1]; [16] -22% | [1]; at 11.0 µM 42% | [2]; at 1.2 µM 11% | [2]; at 3.7 µM 49% | [3]; [16] -15% | [4]; at 1.2 µM -4% | [4]; at 3.7 µM 4% | [6]; at 1.2 µM -2% | [6]; at 3.7 µM 2% | [6]; [16] -17% | [14]; at 1.2 µM -1% | [14]; at 3.7 µM 3% | [14]; at 11.0 µM 45% | [7]; at 1.2 µM 0% | [7]; at 3.7 µM 7% | [8]; at 1.2 µM 2% | [8]; at 3.7 µM 24% | [15]; [16] -3% | [9]; at 1.2 µM 8% | [9]; at 3.7 µM 11% | [9]; at 11.0 µM 69%
active: [10]; at 33.0 µM 100% | [10]; at 100.0 µM 97% | [11]; at 33.0 µM 85% | [11]; at 100.0 µM 98% | [12]; at 100.0 µM 99% | [13]; at 33.0 µM 97% | [13]; [17] 99% | [13]; at 50.0 µM 99.5% | [13]; at 100.0 µM 99% | [1]; at 33.0 µM 100% | [1]; [17] 98% | [1]; at 50.0 µM 99.3% | [1]; at 100.0 µM 98% | [2]; at 11.0 µM 98% | [2]; at 33.0 µM 99% | [2]; at 100.0 µM 99% | [3]; [17] 99% | [3]; at 50.0 µM 99.6% | [4]; at 11.0 µM 78% | [4]; at 33.0 µM 99% | [4]; at 100.0 µM 99% | [5]; [16] 70% | [5]; [17] 99% | [5]; at 50.0 µM 98.8% | [6]; at 11.0 µM 80% | [6]; at 33.0 µM 99% | [6]; [17] 100% | [6]; at 50.0 µM 99.2% | [6]; at 100.0 µM 99% | [14]; at 33.0 µM 99% | [14]; at 100.0 µM 99% | [7]; at 11.0 µM 76% | [7]; at 33.0 µM 99% | [7]; at 100.0 µM 94% | [8]; at 11.0 µM 86% | [8]; at 33.0 µM 99% | [8]; at 100.0 µM 98% | [15]; [17] 99% | [15]; at 50.0 µM 99.5% | [9]; at 33.0 µM 100% | [9]; at 100.0 µM 98%
